Screening results (PubChem)
In the library only some 2.1% were active in any assay of this set; here they are far more common.
Mito fusion act: qHTS Assay for Small Molecule Inhibitors of Mitochondrial Division or Activators of Mitochondrial Fusion. S. cerevisiae fusion-defective mutant growth rescue, CellTiterGlo 48 h. Potency, µM (highest dose often 46.1 µM), without a hit: at the top dose growth rescue (activation), actives largely listed as activators. actives 0.23% (n = 320,000); note: % of control where 0% means no effect; nearly all actives have a fitted effect of over 45% in size
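S. cerevisiae fusion-defective temperature-sensitive mutants (e.g. fzo1-1, mgm1-5) grown 48 h at 37C in YPEG (ethanol/glycerol non-fermentable) medium with 23 nl compound per well; growth rescue read as CellTiterGlo luminescence.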
TDP-43 yeast inh: qHTS of TDP-43 Inhibitors | actives 1.8% (n = 410,000) | TDP-43 expressing yeast growth rescue, BacTiter-Glo, 24 h | Potency, µM (top dose mostly 46.1 µM), inactives show at the highest dose growth rescue (activation), usual class: activators; note: % of control where 0% means no effect; nearly all actives have a fitted effect of over 50% in size
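Yeast expressing TDP-43 (pregrown in raffinose, seeded at OD600=0.02 in galactose medium) exposed to compounds 24 hr at 30 deg C. Growth read by BacTiter-Glo luminescence; rescue of toxicity appears as increased signal.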
GRP78 ERSR act: qHTS for Inducers of the Endoplasmic Reticulum Stress Response (ERSR) in Human Glioma: qHTS. U87-MG GRP78 promoter luciferase reporter, 16 h. Potency, µM, without a hit: top-dose activation, actives largely listed as activators. actives 0.02% (n = 420,000); note: series mostly up to about 76 µM; % of control where 0% means no effect; nearly all actives have a fitted effect of over 35% in size
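Stably transfected U87-MG glioma cells carrying a GRP78-based luciferase sensor; 16 h compound incubation. Luminescence end-point read 10 min after Bright-Glo addition at room temperature.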
aSyn rescue: qHTS of alpha-syn Inhibitors; actives 0.14% (n = 370,000); Potency, µM (series often up to 46.1 µM), for the others: top-dose growth rescue (activation), most hits filed as activators; Yeast expressing alpha-synuclein, growth rescue, BacTiter-Glo, 24 h; AID 652106, 2013; note: % of control where 0% means no effect; nearly all actives have a fitted effect of over 65% in size
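Rescue of yeast growth: cells expressing toxic alpha-synuclein, induced in galactose at OD600 0.02, incubated with compound 24 h at 30 C. ATP luminescence quantified growth; inhibitors of toxicity appear as activators.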
AT treatment: qHTS Assay for Identifying a Potential Treatment of Ataxia-Telangiectasia; F2112 A-T fibroblasts, KAP-1 phosphorylation AlphaLISA; neocarzinostatin DNA damage 30 min before lysis; Potency, µM (top dose mostly 57.5 µM), without a hit: at the top dose activation, most hits filed as activators; actives 0.19% (n = 320,000); note: % of control where 0% means no effect; nearly all actives have a fitted effect of over 45% in size
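hTERT-immortalized A-T patient fibroblasts (F2112), 500 cells/well in OPTI-MEM, 1% FBS, got compounds for 60 min, then NCS for 30 min at 37C. Lysates were then assayed for phospho-KAP-1 by AlphaLISA (anti-pKAP1 donor, anti-KAP1 acceptor beads), 6 hr at 25C.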
Abeta rescue: qHTS for compounds that reverse cellular toxicity of Amyloid beta (A-beta) peptide in yeast: Primary Screen; yeast expressing A-beta42, growth rescue, OD600, 48 h; response scale: 0% DMSO, 100% iron-clioquinol control; Potency, µM (top dose mostly 46.1 µM), most hits filed as activators; actives 0.063% (n = 410,000); note: nearly all actives have a fitted effect of over 55% in size
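Growth rescue measured by 600 nm absorbance after 48 h yeast culture at 30 C with compound. Values normalized between DMSO and an equimolar ferric chloride plus clioquinol control.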
Starred values were filed as active, the others as inactive; i = inactive; ? = inconclusive; . = no result given; [ ] = remark or other dose. Calls come from the whole dose curve; as a rule, active = well fitted curve in the direction sought with a large enough effect; inconclusive = small, poorly fitted or top-dose-only effect, or another doubt; inactive = no such curve, though single readings can be large; an effect the other way counts as inactive or inconclusive. Potency is the fitted concentration of half-maximal effect.

SMILES | Mito fusion act | TDP-43 yeast inh | GRP78 ERSR act | aSyn rescue | AT treatment | Abeta rescue
CC12CC3(C)CC(C)(C1)CC(C(=O)NC(=S)N1CCCC1)(C2)C3 | 18.3% | -8.9%[9.22 µM] | 0.9% | 4.8% | 1.9% | i
O=C(NCCO)c1cn(C2CCCN(Cc3cccc(C(F)(F)F)c3)C2)nn1 (stereo unspecified) | . | . | -4.5% | . | . | .
COc1ccc2ncc(S(=O)(=O)c3ccccc3)c(N3CCN(c4ccccc4)CC3)c2c1 | 17.7% | 15.8µM* | -2.0% | ? | 0.6% | i
CCOC(=O)c1c(NC(=O)c2ccccc2Cl)sc2c1CCc1ccccc1-2 | 11.2µM* | -31.9% | -7.5% | -23.8% | 5.5% | i
NC(=O)C1CCCN(Cc2ccc3c(c2)CN(Cc2ccccc2)CCO3)C1 (stereo unspecified) | . | . | -4.7% | . | . | .
O=C(N/N=C\C=C\c1ccco1)C1COc2ccccc2O1 (stereo unspecified) | -0.7% | 14.1µM* | ? | 13.4% | 0.0% | i
CC(=O)NC(C)(c1ccccc1)c1nc(-c2cncnc2)cs1 (stereo unspecified) | . | 4.8% | -1.7% | -30.9% | . | i
O=C(Nc1nnc(-c2ccc3c(c2)CCCC3)o1)C1COc2ccccc2O1 (stereo unspecified) | 2.1% | 17.8µM* | 1.7% | 6.31µM* | 0.9% | ?
NC(=O)c1ccccc1NC(=O)Cn1nc(Cc2cccnc2)c2ccccc2c1=O | . | -13.9% | -3.9% | . | . | i
COCc1ccc(CN2Cc3cc(Cl)ccc3OC(C)C2)o1 (stereo unspecified) | . | . | -2.3% | . | . | .
C#CCN1CCc2onc(-c3ccc(Br)cc3)c2C1=O | . | 35.5µM* | . | -2.4% | . | i
Cc1ccc(-n2c(C)cc(C(=O)CSc3nncs3)c2C)cc1 | ? | 22.4µM* | 5.7% | -19.6% | 12.2% | i
COC(=O)Cn1c(=O)c2c(nc3n2CCCN3Cc2ccccc2)n(C)c1=O | 6.31µM* | -14.2% | -5.8% | -5.9% | 2.2% | i
O=C(Nc1nncs1)C1COc2ccccc2O1 (stereo unspecified) | 3.1% | -13.0% | 1.1% | -1.6% | -0.1% | i
O=C(Cc1ccc(S(=O)(=O)N2CCOCC2)s1)NCCOc1ccccc1 | 3.4% | 4.2% | -3.4% | 0.1% | 1.4% | i
Cn1cc(-c2ccc3c(c2)OCO3)c2ccccc21 | . | 25.1µM* | 4.1% | 1.7% | . | i
CC(Sc1ccc2ccccc2n1)C(=O)O (stereo unspecified) | 4.8% | 11.2µM* | 1.0% | -17.5% | 4.5% | i
O=C(Nc1cccc(NC(=O)c2cccc(F)c2)n1)c1cccc(F)c1 | 29.0% | 10µM* | -2.4% | -2.5% | 6.8% | i
N#Cc1c([N+](=O)[O-])cc([N+](=O)[O-])cc1S(=O)(=O)Cc1ccccc1 | 0.1% | 11.2µM* | -14.7% | -64.2% | -30.0% | i
CCc1nc(CN2CCOc3ccc(C(O)C4CCCCC4)cc3C2)c(C)[nH]1 (stereo unspecified) | . | . | -3.8% | . | . | .
Cc1cccc(-c2nnc(C3CCN(S(=O)(=O)c4cccc(Cl)c4)CC3)o2)c1 | . | 15.8µM* | -3.6% | . | . | i
CS(=O)(=O)c1ccc(-c2cccc3c2OC(CNC(=O)c2ccnc(Cl)c2)C3)cc1 (stereo unspecified) | . | . | -5.9% | . | . | .
COc1cc(OC)c(OC)cc1CN1CCCC(c2nc(C)ncc2-c2ccc(F)cc2)C1 (stereo unspecified) | . | . | -2.0% | . | . | .
COc1ccc(-c2onc(C)c2C)cc1S(=O)(=O)NCC(C)c1ccccc1 (stereo unspecified) | . | 35.5µM* | -3.2% | . | . | i
O=C(Nc1ccccc1)c1ccc(Br)o1 | -6.1% | ? | -1.7% | 2.7% | -11.0% | i
CC1(C2CCN(Cc3c[nH]c4ccccc34)CC2)NC(=O)N(CCN2CCOCC2)C1=O (stereo unspecified) | . | . | -0.6% | . | . | .
O=C(CCl)N1c2ccccc2SCC1c1ccccc1 (stereo unspecified) | 1.2% | 7.94µM* | -19.2% | -1.7% | 32.3% | i
Cc1cccc(NC(=O)CCCCCN2C(=O)[C@@H]3Cc4ccccc4CN3C2=O)c1 | -2.2% | 26.5% | 1.4% | 3.1% | 2.1% | i
